Assay [1] is described as follows: ATG_TCF_b_cat_CIS: Attagene CIS-FACTORIAL HepG2 Assay for human T-Cell-Factor with beta-catenin (TCF/b-cat) (AID 2282965). Particulars: HepG2 TCF/beta-catenin cis-reporter transcription, actives raise or lower the signal. The method, boiled down: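 Measured: reporter mRNA in HepG2 transiently transfected with cis-promoter reporter units, 24 h after chemical addition. Fitting was bidirectional, DMSO as negative control.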

Assay [2] is described as follows: ATG_TAL_CIS: Attagene CIS-FACTORIAL HepG2 Assay for human TAL Basal Promoter (AID 2282966).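 Also: background control endpoint measuring basal TAL promoter reporter mRNA not a specific factor.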 Particulars: HepG2 Attagene cis-factorial TAL promoter reporter; actives raise or lower the signal. Put shortly:
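HepG2, transient MRTU transfection, 24 h compound exposure; RNA → oligo(dT) RT → PCR → 6-FAM primer extension → HpaI digest → CE fluorescence. Bidirectional curve fit vs DMSO. Background-control readout.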

Assay [3] is described as follows: ATG_TGFb_CIS: Attagene CIS-FACTORIAL HepG2 Assay for human Transforming Growth Factor (TGF) (AID 2282967). Conditions: HepG2 Attagene CIS TGFb reporter, mRNA transcription; actives raise or lower the signal. Put shortly: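 Cells were dosed for 24 hours, after which total RNA was reverse-transcribed and reporter sequences amplified, labeled and sized by capillary electrophoresis. Activity was fitted in both directions against DMSO.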

A short description of assay [4]: ATG_VDRE_CIS: Attagene CIS-FACTORIAL HepG2 Assay for human Vitamin D Receptor Element (VDRE) (AID 2282968). Particulars: HepG2 VDRE cis-reporter transcription, actives raise or lower the signal. Put shortly:
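Readout is VDRE-driven reporter mRNA reflecting endogenous factor activity in human HepG2 cells, sampled 24 h post-dose. Quantification used labelled RT-PCR products separated by capillary electrophoresis; bidirectional analysis relative to DMSO.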

Assay [5] concerns the target Nuclear receptor subfamily 1 group I member 3 (Homo sapiens) (UniProt Q14994). Put plainly: ATG_CAR_TRANS: Attagene TRANS-FACTORIAL HepG2 Assay for human Constitutive Androstane Receptor (CAR) (AID 2282969; active = hit-call score of the fitted dose curve at least 0.9, where 1 is the maximum;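 also: activators raise reporter mRNA above DMSO so AC50 marks induction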). Particulars: HepG2 Attagene TRANS-FACTORIAL CAR reporter. Put shortly: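 Signal is reporter mRNA induction relative to DMSO, measured 24 h after dosing by RT-PCR with fluorescent primer extension and capillary electrophoresis. Human HepG2 liver cells carried transiently transfected chimeric NR-Gal4/GAL4-UAS reporter constructs.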

In assay [6] the target is Estrogen receptor (Homo sapiens) (UniProt P03372). Put plainly: ATG_ERa_TRANS: Attagene TRANS-FACTORIAL HepG2 Assay for human Estrogen Receptor alpha (ERa) (AID 2282970; active = hit-call score of the fitted dose curve at least 0.9, where 1 is the maximum). Particulars: HepG2 Attagene TRANS ERa GAL4 reporter, mRNA. Put shortly:
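Reporter mRNA induction after 24 hours, detected by fluorescent RT-PCR and capillary electrophoresis, gives the read-out. Cells are HepG2 transiently transfected with GAL4-UAS reporter transcription units responding to chimeric NR-Gal4. Activity is taken as gain of signal over DMSO baseline.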

Assay [7] deals with X-box-binding protein 1 (Homo sapiens) (UniProt P17861). Put plainly: ATG_Xbp1_CIS: Attagene CIS-FACTORIAL HepG2 Assay for human X-box Binding Protein 1 (XBP1) (AID 2282972). Particulars: HepG2 XBP1 cis-element reporter, Attagene multiplex; actives raise or lower the signal. The method, boiled down:
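Multiplexed cis-reporter readout in transfected HepG2 liver cells. Exposure lasted 24 hours. Activity in either direction was fitted against DMSO as negative control and baseline.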

A short description of assay [8]: ATG_M_19_TRANS: Attagene TRANS-FACTORIAL HepG2 Assay for M19 Transcription Factor (Internal Marker) (AID 2282974; active = hit-call score of the fitted dose curve at least 0.9, where 1 is the maximum). Conditions: HepG2 Attagene TRANS-FACTORIAL M19 internal marker reporter. The method, boiled down:
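24 h chemical exposure of transiently transfected HepG2 (MRTU library). RNA → oligo(dT) RT → PCR → 6-FAM labelling → HpaI cut → CE fluorescence. Positive-direction fit vs DMSO baseline; background internal-marker readout.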

The target in assay [9] is Steroid hormone receptor ERR1 (Homo sapiens) (UniProt P11474). Put plainly: ATG_ERRa_TRANS: Attagene TRANS-FACTORIAL HepG2 Assay for human Estrogen-Related Receptor alpha (ERRa) (AID 2282971; active = hit-call score of the fitted dose curve at least 0.9, where 1 is the maximum). Particulars: HepG2 Attagene TRANS reporter, ERRa transactivation. Put shortly: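 Transfected HepG2, 24 h dosing, ERRa-Gal4 chimera driving GAL4-UAS reporter. Readout: reporter mRNA via RT-PCR plus capillary electrophoresis (fluorescence). Positive direction vs DMSO control.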

A short description of assay [10]: ATG_GAL4_TRANS: Attagene TRANS-FACTORIAL HepG2 Assay for GAL4 (Internal Marker) (AID 2282976; active = hit-call score of the fitted dose curve at least 0.9, where 1 is the maximum). Conditions: HepG2 Attagene TRANS GAL4 internal marker reporter. Put shortly:
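RT-PCR/capillary electrophoresis readout of reporter mRNA. HepG2, transient MRTU transfection (GAL4-UAS reporters), 24 h compound exposure. Background-control endpoint, positive direction vs DMSO baseline.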

Here are results for 32 compounds from PubChem BioAssay (EPA / NIEHS).

Results filed as inconclusive are left out. Activity calls are given as the source filed them. The calls were made as follows, unless noted: active = hit-call score of the fitted dose curve at least 0.9, where 1 is the maximum; inactive = score below 0.9.

Estrogen receptor (Homo sapiens), sequence (P03372 whole entry, looked up, the tested form may be a part): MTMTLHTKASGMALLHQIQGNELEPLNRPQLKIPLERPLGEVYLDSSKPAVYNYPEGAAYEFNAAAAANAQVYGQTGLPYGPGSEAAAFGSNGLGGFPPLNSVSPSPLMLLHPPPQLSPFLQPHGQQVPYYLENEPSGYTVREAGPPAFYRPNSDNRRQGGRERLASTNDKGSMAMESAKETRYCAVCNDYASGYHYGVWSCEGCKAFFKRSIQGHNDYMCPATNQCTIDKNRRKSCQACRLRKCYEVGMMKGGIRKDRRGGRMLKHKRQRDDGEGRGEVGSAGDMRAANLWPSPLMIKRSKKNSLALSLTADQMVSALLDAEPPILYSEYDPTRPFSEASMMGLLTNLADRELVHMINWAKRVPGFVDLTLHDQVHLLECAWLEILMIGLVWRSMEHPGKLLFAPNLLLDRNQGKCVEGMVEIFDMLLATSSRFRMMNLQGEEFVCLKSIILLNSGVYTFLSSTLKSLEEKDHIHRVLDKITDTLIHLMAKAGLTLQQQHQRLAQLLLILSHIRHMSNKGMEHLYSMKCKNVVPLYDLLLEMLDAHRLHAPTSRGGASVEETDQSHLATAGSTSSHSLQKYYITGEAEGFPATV
X-box-binding protein 1 (Homo sapiens), sequence (P17861 whole entry, looked up): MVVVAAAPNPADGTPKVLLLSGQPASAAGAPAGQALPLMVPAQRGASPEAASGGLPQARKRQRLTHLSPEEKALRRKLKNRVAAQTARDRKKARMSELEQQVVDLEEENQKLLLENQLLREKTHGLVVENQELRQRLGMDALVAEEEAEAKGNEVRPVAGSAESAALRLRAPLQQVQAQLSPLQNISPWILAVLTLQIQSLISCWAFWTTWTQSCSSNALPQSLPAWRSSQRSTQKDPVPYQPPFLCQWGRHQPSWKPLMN
Nuclear receptor subfamily 1 group I member 3 (Homo sapiens), sequence (Q14994 whole entry, looked up, the tested form may be a part): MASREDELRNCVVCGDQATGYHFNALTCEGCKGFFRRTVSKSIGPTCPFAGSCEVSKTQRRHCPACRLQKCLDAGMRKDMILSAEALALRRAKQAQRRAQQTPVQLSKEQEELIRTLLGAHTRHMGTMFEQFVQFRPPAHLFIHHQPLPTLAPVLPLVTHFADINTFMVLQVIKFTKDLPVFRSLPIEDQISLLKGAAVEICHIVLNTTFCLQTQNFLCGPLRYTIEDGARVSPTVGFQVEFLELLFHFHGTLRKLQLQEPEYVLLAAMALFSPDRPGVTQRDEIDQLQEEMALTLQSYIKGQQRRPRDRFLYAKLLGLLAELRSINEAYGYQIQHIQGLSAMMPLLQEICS
Steroid hormone receptor ERR1 (Homo sapiens), sequence (P11474 whole entry, looked up, the tested form may be a part): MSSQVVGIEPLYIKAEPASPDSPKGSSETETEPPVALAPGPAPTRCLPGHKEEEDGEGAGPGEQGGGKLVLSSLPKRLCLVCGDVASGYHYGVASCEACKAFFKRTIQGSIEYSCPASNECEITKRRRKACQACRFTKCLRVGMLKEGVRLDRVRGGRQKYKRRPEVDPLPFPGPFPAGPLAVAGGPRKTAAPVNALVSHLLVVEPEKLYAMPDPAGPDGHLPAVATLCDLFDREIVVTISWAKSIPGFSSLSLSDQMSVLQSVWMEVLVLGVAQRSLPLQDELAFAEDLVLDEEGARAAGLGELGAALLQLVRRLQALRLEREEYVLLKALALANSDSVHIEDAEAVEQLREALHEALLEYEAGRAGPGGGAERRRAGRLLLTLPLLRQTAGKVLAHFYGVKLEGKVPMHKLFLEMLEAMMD

With `Cc1ccc(C)c(C)c1`, the compound was called inactive in assay [1], in [2], in [3], in assay [4], in assay [5] and in assay [6]. The outcome in assay [7] and in [8] was inactive.
For the compound `C[Si]1(C)O[Si](C)(C)O[Si](C)(C)O[Si](C)(C)O1`, the compound was classed as inactive in assay [1], in assay [2], in assay [3], in [4], in [5] and in [7]. In addition, the AC50 in assay [6] was 38.8 µM (active).
`COCCOC[C@H](CC1(C(=O)NC2CCC(C(=O)O)CC2)CCCC1)C(=O)Oc1ccc2c(c1)CCC2` (stereo not given in full): the call in [1], in [2], in assay [3], in assay [6], in [9] and in assay [7] was inactive. Further, in assay [10], the compound was called inactive. In addition, the AC50 in assay [4] was 48.5 µM (active).
`COc1cc(-c2nc(NC(=O)c3cc4cc(C)cc(C)c4n3CC(=O)O)sc2CCC2CCCCC2)c(OC)cc1Cl`: the half-maximal activity concentration (AC50) in [1] was 5.17 µM (active); in [2] it was 100 µM (active); in assay [3] it was 26 µM (active); in assay [4] it was 7.46 µM (active); in [7], 21.7 µM (active). Also, the compound was classed as inactive in assay [6].
For `CN1CCCC1=O`, the compound was classed as inactive in [1], in assay [2], in assay [3], in assay [4], in [6] and in assay [7].
In the case of `Cc1ccc(N(C)C)cc1`, the call in assay [1], in assay [2], in assay [3], in [4], in assay [6] and in [7] was inactive.
In the case of `O=c1[nH]cc(F)c(=O)[nH]1`, the call in assay [1], in assay [2], in assay [3], in assay [4] and in [7] was inactive. For the same compound, the AC50 in assay [6] is 26.1 µM (active).
Turning to `Cc1cccc(Nc2cc(Cl)nc(SCC(=O)O)n2)c1C`, the result in assay [1], in [2], in assay [3], in assay [4], in assay [6] and in assay [7] was inactive. Further, the result in assay [10] was inactive.
For `CC(=O)Oc1ccccc1C(=O)O`, the AC50 is 162 µM (active) in [1] and 82.9 µM (active) in [4]. For the same compound, the compound was called inactive in [2], in assay [3], in [6] and in assay [7].
Take `C1CCC(SSC2CCCCC2)CC1`: the outcome in [1], in assay [2], in [3], in assay [4] and in [7] was inactive. In addition, in assay [6], the AC50 is 27.4 µM (active).
In the case of `CCCCCCOCCO`, the compound was classed as inactive in [1], in assay [2], in assay [3], in assay [4], in [6] and in assay [7]. The compound was called inactive in [8] and in assay [10].
Regarding `Cc1ccccc1Cl`, the outcome in assay [1], in assay [2], in [3], in assay [4], in assay [6] and in assay [7] was inactive.
In the case of `CCCCN(CCCC)CCCC`, the call in assay [1], in [2], in [3], in assay [4], in [6] and in assay [7] was inactive.
`CCCCCCCCCCO`: the figures for the concentration at half-maximal activity (AC50) in [1] and in [7] were 166 µM (active) and 160 µM (active), respectively. The compound was called inactive in [2], in assay [3], in assay [4] and in assay [6].
Consider `C[C@]12C=CC(=O)C=C1CC[C@@H]1[C@@H]2C(=O)C[C@@]2(C)[C@H]1CC[C@]2(O)C(=O)CO`, for which the compound was classed as inactive in assay [1], in assay [2], in assay [3], in assay [4] and in assay [7]. Also, the AC50 in assay [6] is 58.3 µM (active).
For the compound `CN1CCN(Cc2cc(-c3ccc4[nH]c(=O)oc4c3)co2)[C@@H](c2ccc(F)cc2)C1`, the values for the half-maximal activity concentration (AC50) in assay [1] and in assay [4] were 25.7 µM (active) and 27.4 µM (active), respectively. The call in assay [2], in assay [3], in [6], in [7] and in assay [8] was inactive.
As for `CCCCCCCCCCCC(=O)OC`, the compound was called inactive in [1], in [2], in assay [3], in [4], in assay [6] and in [7]. Also, in assay [10], the outcome was inactive.
For `Cc1c(C(=O)O)c(O)cc2c1C(=O)c1c(O)c([C@@H]3O[C@H](CO)[C@@H](O)[C@H](O)[C@H]3O)c(O)c(O)c1C2=O`, the outcome in assay [1], in [2], in assay [3], in assay [4], in [6] and in assay [7] was inactive.
Turning to `O=C(O)Cc1ccccc1Nc1c(Cl)cccc1Cl`, the concentration at half-maximal activity (AC50) in assay [1] is 40.6 µM (active); in assay [4], 16.2 µM (active). Moreover, the outcome in assay [2], in assay [3], in assay [6], in [7] and in [10] was inactive.
Turning to `CNCc1cc(F)ccc1Oc1ccc(Cl)c(Cl)c1`, the outcome in assay [1], in assay [2], in [3], in [4], in assay [6] and in [7] was inactive.
Regarding `CC(=O)OCCOCCOCCOC(C)=O`, the call in assay [1], in assay [2], in [3], in assay [4], in assay [6] and in assay [7] was inactive. Besides, the compound was called inactive in assay [8] and in [10].
On to `CC1=C(/C=C/C(C)=C/C=C/C(C)=C/CO)C(C)(C)CCC1`, for which the AC50 in [1] is 25.9 µM (active); in [4] it was 1.85 µM (active); in assay [6], 4.28 µM (active). The compound was called inactive in [2], in assay [3], in assay [7] and in assay [10].
Consider `CC(C)c1ccc(C(=O)N=C(N)N)cc1S(C)(=O)=O`, for which the outcome in assay [1], in assay [2], in [3], in [4] and in assay [7] was inactive. In addition, the half-maximal activity concentration (AC50) in [6] is 68.6 µM (active).
Consider `Cc1nc(-c2ccc3c(c2)CCN(CCC2CCC(NC(=O)/C=C/c4ccc(F)cc4)CC2)CC3)no1` (stereo not given), for which the outcome in assay [1], in assay [2], in assay [3], in assay [4], in assay [6] and in assay [7] was inactive.
`Cc1cccc(C)c1O`: the call in assay [1], in assay [2], in assay [3], in assay [4], in assay [7] and in assay [10] was inactive. For the same compound, the AC50 in assay [6] is 31.9 µM (active).
In the case of `CC(C)(C)c1cc(O)c(C(C)(C)C)cc1O`, the AC50 was 8.01 µM (active) in assay [1], 32 µM (active) in [4] and 37.6 µM (active) in assay [7]. Further, the result in assay [2], in assay [3], in [6], in [8] and in [10] was inactive.
`Nc1nc(N)c2nc(CNc3ccc(C(=O)N[C@@H](CCC(=O)O)C(=O)O)cc3)cnc2n1`: the AC50 in assay [1] was 116 µM (active). The result in assay [2], in [3], in assay [4], in assay [6] and in assay [7] was inactive.
`CC(CO)OC(C)CO` (stereo not given) (tested in a mixture with another compound): the compound was called inactive in assay [1], in assay [2], in assay [3], in assay [4], in assay [6] and in assay [7].
As for `COC(=O)c1ccc(O)cc1`, the call in assay [1], in [2], in assay [3], in assay [4] and in assay [7] was inactive. Moreover, the AC50 in assay [6] was 63.8 µM (active).
`CCCCCCCC=O`: the compound was classed as inactive in assay [1], in [2], in [3], in assay [4], in assay [6] and in assay [7].
With `Cc1ccc(Cl)cc1`, the result in assay [1], in [2], in assay [3], in assay [4], in [6] and in assay [7] was inactive.
`COCCOCCOC`: the outcome in assay [1], in assay [2], in [3], in [4], in assay [6] and in [7] was inactive. In [10], the compound was called inactive.

Usually AC50 stands for the midpoint of the concentration-response curve, whichever way the signal moves.
